This note sets out measurements from PubChem BioAssay (Tox21).

Results filed as inconclusive are left out. Where a call stands in place of a potency, no number is given. Calls of active or inactive are those of the source. The call rests on the fitted dose curve.
Potency means the concentration at half of the fitted maximal effect.

The experiment in a line: qHTS assay for small molecule agonists of the p53 signaling pathway - cell viability (AID 651633). Further: nearly all actives have a fitted effect of over 30% in size. The note with it: p53RE-bla HCT-116 viability, ATP luminescence, 16 h; series mostly up to 83.3 µM. In short, it runs like this:
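Viability counter-read: CellTiter-Glo luminescence (30 min, room temperature) in the same p53RE-bla plates. These plates had been exposed to compounds for 16 h at 37 C.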
A general note: Quantitative high-throughput screening tests each substance at several concentrations.
As for `CC(=O)C(C)=O`, the Potency result was “inactive”.
For `O=C1[C@@H]2[C@H]3CC[C@H](C3)[C@@H]2C(=O)N1CCCCN1CCN(c2ncccn2)CC1` the value was “inactive”.
With `CNS(=O)(=O)c1cc(C(=O)N2CCC(CCN3C4CCC3CC(n3c(C)nc5ccccc53)C4)(c3cccc(F)c3)CC2)c(Cl)cc1F` (stereo not given) the figure was 48.6 µM (active); with `O=C(O)CCS`, “inactive”; with `COc1ccc(CCN(C)CCCN2CCc3cc(OC)c(OC)cc3CC2=O)cc1OC`, “inactive”.
With `CCCCCC` the entry was “inactive”.
As to `O=C(O)CCC(=O)c1ccc(-c2ccccc2)cc1`, the Potency result was “inactive”.
For `CC1CCCO1` (stereo not given) the value was “inactive”.
With `CSCC[C@H](NC(=O)[C@H](Cc1c[nH]c2ccccc12)NC(=O)CCNC(=O)OC(C)(C)C)C(=O)N[C@@H](CC(=O)O)C(=O)N[C@@H](Cc1ccccc1)C(N)=O` the entry was “inactive”.
For `COc1ccc(-c2cc(=S)ss2)cc1` the value was “inactive”; for `O=C(Oc1ccccc1)c1ccc2ccccc2c1O`, “inactive”; for `SCCc1cnccn1`, “inactive”.
For the compound `CCC(C)(C)C(=O)O`, the Potency result was “inactive”.
On to `Cc1cc(CCC(=O)OCCOCCOCCOC(=O)CCc2cc(C)c(O)c(C(C)(C)C)c2)cc(C(C)(C)C)c1O`, for which the Potency entry is “inactive”.
For `CCCCCCCC/C=C\CCCCCCCC(=O)OCCO` the value was “inactive”; for `COc1ccc(N)c([N+](=O)[O-])c1`, “inactive”.
With `COc1ccc2nc(S(=O)Cc3ncc(C)c(OC)c3C)[nH]c2c1` (stereo not given) the entry was “inactive”.
Regarding `O=C(O)c1ccc(O)cc1O`, the Potency entry is “inactive”.
For `c1ccc(CNc2ncnc3c2ncn3C2CCCCO2)cc1` (stereo not given) the value was “inactive”; for `C[C@@H]1[C@H](O)[C@@H](C)/C=C/C=C\C=C\C=C\C=C\C=C\C=C\[C@H](O[C@@H]2O[C@H](C)[C@@H](O)[C@H](N)[C@@H]2O)C[C@@H]2O[C@](O)(C[C@@H](O)C[C@@H](O)[C@H](O)CC[C@@H](O)C[C@@H](O)CC(=O)O[C@H]1C)C[C@H](O)[C@H]2C(=O)O` (stereo in doubt), “inactive”.
